What is called AC50 is the concentration at which the activity in the assay is half-maximal.

Each structure is given as a SMILES string. Values joined by “and” are separate entries in the source; they are usually repeats but may differ in a detail not shown here. Equal values may be shown once. Among all 16,000 compounds or so, about 5,700 (36%) were called active. About 24% were inconclusive and are not listed. Some of the results follow. Unmarked numbers belong to inactive results. Calls come from the whole dose curve; as a rule, active = well fitted curve in the direction sought with a large enough effect; inconclusive = small, poorly fitted or top-dose-only effect, or effect the other way; inactive = no such curve, though single readings can be large or run the other way.
% is set by controls: 0 for no effect and ±100 for the full control effect.

Cytochrome P450 1A2 (Homo sapiens), sequence (P05177 whole entry, looked up): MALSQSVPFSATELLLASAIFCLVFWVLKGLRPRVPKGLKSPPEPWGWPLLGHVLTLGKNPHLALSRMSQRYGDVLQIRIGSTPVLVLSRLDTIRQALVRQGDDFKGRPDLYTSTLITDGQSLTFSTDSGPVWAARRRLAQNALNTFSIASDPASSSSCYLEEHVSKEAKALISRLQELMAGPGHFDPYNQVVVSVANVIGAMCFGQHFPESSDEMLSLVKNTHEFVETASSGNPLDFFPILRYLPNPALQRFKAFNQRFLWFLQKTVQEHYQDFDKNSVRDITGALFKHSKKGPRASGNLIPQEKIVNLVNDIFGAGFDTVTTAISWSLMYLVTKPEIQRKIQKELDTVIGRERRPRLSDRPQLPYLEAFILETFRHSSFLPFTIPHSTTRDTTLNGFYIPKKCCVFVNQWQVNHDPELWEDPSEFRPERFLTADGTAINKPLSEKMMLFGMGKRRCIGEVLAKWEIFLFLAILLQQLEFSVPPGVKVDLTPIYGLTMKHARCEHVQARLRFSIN

The assay has as its target Cytochrome P450 1A2 (Homo sapiens) (UniProt P05177). The experiment in a line: Cytochrome panel assay with activity outcomes. The conditions noted are these: recombinant CYP, pro-luciferin dealkylation, luminescence, p450-cyp1a2; series mostly up to 57.1 µM.
`O=C(O)[C@@H](O)[C@@H](O)[C@@H](O)[C@@H](O)C(=O)O` (tested in a mixture with another compound): the AC50 entry is “inactive”.

As to `COc1cccc(-c2nccc(NCc3cnc(C)cn3)n2)c1`, the AC50 was 0.501 µM (active).

As to `CN(C)c1ncc2nc(CCc3ccccc3)c(=O)n(-c3ccccc3)c2n1`, the AC50 was 0.794 µM (active). Same read-out and setting: in the case of `C[n+]1cc(-c2ccccc2)n2c1CCCCC2` it was “inactive”. The same measure, in the same setting: in the case of `COc1ccccc1-c1nc(N(C)Cc2ccco2)c2ccccc2n1` it was 0.501 µM (active).

`C[C@@H](c1ccccc1)N1C(=O)[C@H]2[C@@H]3[C@H](O)C=CC(=O)[C@H]3CC[C@H]2C1=O`: the activity, negative = inhibition was -9.41% [at 11.4 µM]. For the compound `Cc1ccc(NC(=O)N/C=C/c2ccco2)cc1C`, the AC50 is 7.08 µM (active). For the compound `COc1ccc(NC(=S)N(CCc2nc3cc(C)c(C)cc3[nH]2)Cc2cccnc2)cc1`, the AC50 was 15.8 µM (active). Still for that read-out and setting: in the case of `Cc1cccc(C)c1OC[C@@H](N)C(C)C` it was 12.6 µM (active). The same measure, in the same setting: in the case of `O=C(NCC(c1cccnc1)N1CCOCC1)Nc1ccccc1` (stereo unspecified) it was “inactive”; in that of `COc1ccc(N2CCN(S(=O)(=O)c3ccc4c(c3)CCCC4)CC2)c([N+](=O)[O-])c1`, “inactive”; in that of `COc1ccccc1N1CCN(CCCCN2C(=O)c3ccccc3C2=O)CC1`, “inactive”.

With `C/C(CCN1CCc2nc(-c3ccccc3)c(-c3ccccc3)cc2C1)=N\OC[C@@H](C)[C@H](OCc1ccccc1)C(C)C`, the activity, negative = inhibition was -4.9% [at 11.4 µM]. `Cc1ccc(C2Nc3ccccc3C(=O)N2Cc2ccco2)cc1` (stereo unspecified): the AC50 is 15.8 µM (active). Same read-out and setting: in the case of `S=C(Nc1ccccc1)Nc1ccc(OCc2ccccc2)cc1` it was 5.62 µM (active); in that of `Cc1noc(C)c1C(=O)N1CCC2(CCN(Cc3nccs3)CC2)CC1`, 12.6 µM (active); in that of `O=C(Oc1ccccc1)N1CCC2(CC1)CCN(c1ccccc1)CC2`, “inactive”. Consider `O=C(N/N=C/c1ccc(F)cc1)c1ccc(Br)cc1`, for which the AC50 was 0.794 µM (active). With `O=C(NCc1ccc(F)cc1)C(c1ccncc1)N(C(=O)c1csnn1)C1CC1` (stereo unspecified), the AC50 result is “inactive”.

Consider `O=C(COc1ccc([N+](=O)[O-])cc1)NN=C1CCCC1`, for which the AC50 was 12.6 µM (active). Same read-out and setting: in the case of `CC(=O)NCCNc1ncnc2ccc(-c3c(C)noc3C)cc12` it was 15.8 µM (active). Consider `NC(=NCCC[C@H](N)C(=O)O)NO`, for which the AC50 entry was “inactive”. As to `O=c1cnc2cnc(Oc3cccc(Cl)c3)nc2n1C1CC1`, the AC50 is 2.51 µM (active). As for `COCCNC(=O)CCn1nc(-c2ccc(Cl)cc2)ccc1=O`, the AC50 entry was “inactive”. On the same count and under the same terms, in the case of `CCC(=O)N[C@@H]1CCc2cccc(OC)c2C1` it was 12.6 µM (active). Same read-out and setting: in the case of `CC(NC(=O)CCSc1nc(-c2ccco2)cc(C(F)(F)F)n1)c1ccccc1` (stereo unspecified) it was 12.6 µM (active); in that of `c1cncc(-c2cc(-n3ccnc3)ncn2)c1`, 0.1 µM (active). Turning to `O=C(Cc1ccccc1)Nc1nc2ccc(Cl)cc2c2nc(-c3ccco3)nn12`, the AC50 is 0.2 µM (active). With `N[C@H](C(=O)O)[C@H](N)C(=O)O`, the activity, negative = inhibition is -13.3% [at 11.4 µM]. With `Clc1ccc(-n2nnnc2CN2CCOCC2)cc1`, the AC50 was 7.08 µM (active). Take `COC(=O)[C@](C)(N)Cc1ccc(O)cc1`: the AC50 result was “inactive”. Regarding `CCCCn1nc2cc(C(=O)NCc3ccc(C(F)(F)F)cc3C(F)(F)F)ccc2c1OCC`, the AC50 entry is “inactive”. Take `COc1ccccc1CNC(=O)CSc1nc2nc(C)cc(C)n2n1`: the AC50 result is “inactive”. As to `c1cc(CNCCN2CCNCC2)ccn1`, the activity, negative = inhibition was -16% [at 11.4 µM]. With `Cc1ccc2c(c1)N(CCC(=O)NCC1CCCO1)C(=O)CO2` (stereo unspecified), the AC50 result was “inactive”.

For the compound `Cc1cc(C(=O)CSC(=S)SC(C)(C)C)ccc1Cl`, the AC50 was 1.58 µM (active). With `CC(C)C(CCNC(=O)CC(Cc1ccccc1)c1ccco1)c1ccco1` (stereo unspecified), the AC50 result was “inactive”. Still for that read-out and setting: in the case of `CN1CCN(c2ncc3nc(CCc4ccccc4)c(=O)n(Cc4ccc(F)cc4)c3n2)CC1` it was “inactive”; in that of `C/C(=N\N=C(c1ccccc1)c1ccccc1)c1cccs1`, 1.41 µM (active); in that of `COc1ccc(C=O)cc1COc1ccc(C)cc1[N+](=O)[O-]`, 1.12 µM (active). For the compound `Cc1cnc(CNc2ccnc(-c3ccccc3Cl)n2)cn1`, the AC50 was 12.6 µM (active).

With `O=C(c1cnccn1)N1CCC2(CC1)CN(c1ccccc1)C2`, the AC50 result is “inactive”. The same measure, in the same setting: in the case of `CCCc1nnc(NC(=O)Cn2cnc3ccccc3c2=O)s1` it was “inactive”.

`COC(=O)[C@@]1(Cc2ccccc2)[C@H]2c3cc(C(=O)N4CCCC4)n(Cc4ccccn4)c3C[C@H]2CN1C(=O)c1ccccc1`: the AC50 result was “inactive”. Regarding `COc1cccc(OC)c1OCCNC[C@@H]1COc2ccccc2O1`, the AC50 was 12.6 µM (active) and 25.1 µM (active).

For the compound `O=C(Nc1ccc(F)cc1Cl)c1ccc2c(=O)n3c(nc2c1)CCCCC3`, the AC50 was 5.01 µM (active). Same read-out and setting: in the case of `CCOC(=O)N1CCN(C(=O)c2ccc3nc(SCc4ccc(F)cc4)n(C)c3c2)CC1` it was “inactive”. On the same count and under the same terms, in the case of `Cc1ccc(S(=O)(=O)c2cc(C#N)c(=O)[nH]c2N)cc1` it was “inactive”. In the case of `Cc1ccc2ccccc2c1CSc1nc(N)nc2c1ncn2CC(C)C`, the activity, negative = inhibition is -20.8% [at 2.29 µM]. As for `COc1cccc(Sc2cc(N3CCOCC3)nc(-c3ccccc3)n2)c1`, the AC50 is 2.51 µM (active). On the same count and under the same terms, in the case of `COc1cc(OC)c2nc(C)c3c(c2c1)N(c1ccc(O)cc1)CC3` it was 2.24 µM (active); in that of `O=C1C2CCC(C(O)C2)N1Cc1ccccc1` (stereo unspecified), “inactive”. Still for that read-out and setting: in the case of `Cc1ccc(Oc2cc(N3CCOCC3)nc(-c3ccccc3)n2)cc1` it was 2.51 µM (active).

For the compound `NS(=O)(=O)Cc1noc2ccccc12`, the AC50 entry was “inactive”. On the same count and under the same terms, in the case of `CC1(C)CCCN(C(=O)c2coc(=O)c(Br)c2)C1` it was “inactive”; in that of `CN(C)CC/C=C1\c2ccccc2Sc2ccc(Cl)cc21`, 1.58 µM (active); in that of `C(=C\c1nnc(-c2cccs2)o1)/c1ccccc1`, 2.51 µM (active). In the case of `COc1ccc(C(=O)NCc2ccc(-c3nc4ccccc4s3)cc2)cc1`, the AC50 was 3.16 µM (active). On the same count and under the same terms, in the case of `CC1(C)OC(=O)N(Cc2ccco2)C1(C)O` (stereo unspecified) it was “inactive”. Consider `CCOC(=O)C1=C(c2ccccc2)N=c2s/c(=C\c3cccc(O)c3)c(=O)n2C1c1cccs1` (stereo unspecified), for which the AC50 was 25.1 µM (active). Same read-out and setting: in the case of `O=C(c1ccccc1)[C@@H]1O[C@H]1c1ccc(-c2ccccc2)cc1` it was 6.31 µM (active); in that of `COC(=O)C1=C(C)Nc2ncnn2C1c1cccnc1` (stereo unspecified), “inactive”.

Regarding `COc1ccc(N(CC(=O)N/N=C/c2cccs2)S(=O)(=O)c2ccc(OC)c(OC)c2)cc1`, the AC50 entry is “inactive”. Turning to `O=[N+]([O-])c1ccc2c(c1)Cc1cc(N=Cc3ccc4c(c3)OCO4)ccc1-2`, the AC50 was 0.794 µM (active). Same read-out and setting: in the case of `CN(C)C(=O)c1ccc(-c2nccc(Nc3ccc(F)cc3)n2)cc1` it was 6.31 µM (active); in that of `C[C@@]1(C(NC(=O)Cc2ccccc2)c2ccc(-c3ccccc3)cc2)C[C@H]1C1CCCCC1` (stereo partly specified), “inactive”.

In the case of `COc1ccc(C(=O)Nc2ccc(OCC(F)(F)C(F)F)c(C(F)(F)F)c2)cc1OC`, the AC50 result is “inactive”.

As to `COc1ccc(/C=C2\N=C(SC)N(C)C2=O)cc1`, the AC50 is 1.78 µM (active).

Consider `COc1ccc(C2/C(=C(/O)c3ccc4c(c3)CC(C)O4)C(=O)C(=O)N2CCN2CCOCC2)cc1` (stereo unspecified), for which the AC50 result is “inactive”. Same read-out and setting: in the case of `Cc1cc2ncn(/N=C/c3ccc([N+](=O)[O-])o3)c2cc1C` it was 10 µM (active); in that of `COCCn1c(=O)c(-c2ccccc2)nc2cnc(Oc3ccccc3)nc21`, 1.58 µM (active); in that of `COC(=O)CSc1cc(C(F)(F)F)nc(-c2ccccn2)n1`, 0.708 µM (active). As to `CN1CCN(C(c2ccccc2)c2ccccc2)CC1`, the activity, negative = inhibition is -3.57% [at 25.6 µM].

With `Cc1cccc(NC(=S)c2nc3ccccc3s2)c1`, the AC50 was 1.12 µM (active). Turning to `O=C(c1cnccn1)N1CCC2(CC1)CCN(c1ncccn1)CC2`, the AC50 result is “inactive”. As to `CN(C1CCCCC1)S(=O)(=O)c1ccc(NC(=S)NC(=O)c2cccs2)cc1`, the AC50 result was “inactive”. Same read-out and setting: in the case of `CCCC[S@@](=N)(=O)CC[C@@H](N)C(=O)O` it was “inactive”; in that of `CCn1nccc1C(=O)Nc1nc2ccccc2n1CCN1CCCCC1`, “inactive”.

`COC(=O)CSc1nc(C)cc(C(F)(F)F)c1C#N`: the AC50 was 2 µM (active). `COc1ccccc1CC(=O)Nc1cc2oc3ccccc3c2cc1OC`: the AC50 was 1 µM (active). On to `CC(=O)N1CCC2(CCCN(Cc3ccccc3)C2)CC1`, for which the AC50 result was “inactive”. On to `CCOc1ccccc1-n1nnnc1SCC(=O)Nc1cc(C)on1`, for which the activity, negative = inhibition is -7% [at 11.4 µM]. `Clc1ccc(CSc2nnc(-c3cccnc3)o2)cc1`: the AC50 is 3.55 µM (active). With `CCOC(=O)c1sc(N(Cc2ccccc2)C(=O)CN2C(=O)CN(C)C2=O)nc1C`, the AC50 is 20 µM (active). The same measure, in the same setting: in the case of `Cc1nc2cnc(N3CCN(C)CC3)nc2n(C)c1=O` it was 12.6 µM (active); in that of `CC(=O)Nc1ccc2c(c1)OCCO2`, 10 µM (active).

As for `COc1ccccc1N1CCN(CCCCNC(=O)c2ccc3ccccc3c2)CC1`, the AC50 result is “inactive”. For `CN1c2ccccc2Oc2c(c(=O)n(C)c(=O)n2C)C1c1cccc([N+](=O)[O-])c1` (stereo unspecified), the AC50 entry was “inactive”. For `CCn1c(SCC(=O)Nc2sc3c(c2C(N)=O)CCC(C)C3)nnc1-c1ccco1` (stereo unspecified), the AC50 was 12.6 µM (active). The same measure, in the same setting: in the case of `C=CCOc1ccc(CNC(C)(C)CO)cc1OC` it was “inactive”.

For `CN(CCOc1ccc(C[C@H](Nc2ccccc2C(=O)c2ccccc2)C(=O)O)cc1)c1ccccn1`, the AC50 entry was “inactive”.

In the case of `c1ccc(C2OCC3(CO2)COC(c2ccccc2)OC3)cc1` (stereo unspecified), the AC50 result is “inactive”.

`CCOCCCNC(=O)C1CCN(S(=O)(=O)N2CC(C)CC(C)C2)CC1` (stereo unspecified): the AC50 entry was “inactive”. Consider `CCOc1cc2c(C)cc(=O)oc2cc1Cl`, for which the half-maximal activity concentration (AC50) is 0.501 µM (active). The same measure, in the same setting: in the case of `COC(=O)c1ccc(C23CC2(C(NP(=O)(c2ccccc2)c2ccccc2)c2ccccc2)C3)cc1` (stereo unspecified) it was 15.8 µM (active). The same measure, in the same setting: in the case of `CSc1ccc(CNc2ccc(C)c(C)c2)cc1` it was 0.891 µM (active).

The record behind these values is PubChem BioAssay AID1851 (National Center for Advancing Translational Sciences (NCATS), 2009).
